This note sets out measurements from PubChem BioAssay.

Test [1] can be described thus: inhibitors of TNFa-induced NFkB p65 translocation, primary screen, imaging, HUVEC, MLSMR starter and 10KST1 sets (AID 438;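 active = inhibition above 20% together with a positive visual image hit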;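 note: compound added about 3h40 before a 20 min TNFalpha stimulation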;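 for inhibition: signal is the nuclear over cytoplasmic p65 intensity ratio per well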). The settings on record: HUVEC TNFa-induced p65 nuclear translocation; cell count: measured here: nuclei count (cytotoxicity indicator), at 2.08 µM; inhibition: at 2 µM, stronger effect = higher value, 0% TNFa-plus-vehicle, 100% no-TNFa wells.
Test [2] is described as follows: reduction of polyQ htt aggregates in cells – imaging, exon1htt(103Q)mCFP cells, high-content imaging, primary screen (AID 483;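 active = visual image review flags a hit and inhibition of aggregation exceeds 20%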;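 note: compound exposure lasted 3 days before fixation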;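 for nuclei count: percent of the per-plate median nuclei count of sample wells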). The settings on record: exon1htt(103Q)mCFP cell line, aggregate imaging, at 2 µM; inhibition of aggregation: stronger effect = higher value; nuclei count: measured here: cell count, toxicity.
A short description of test [3]: endothelial E-selectin expression blockers – imaging, HUVEC, immunofluorescence, MLSMR starter and 10KST1 sets, primary screen (AID 487;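 active = visually confirmed hit in the image check and inhibition above 20%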;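 for inhibition: signal is fraction of cell area covered by stained E-selectin grains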;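 for nuclei count: 100% = median nuclei count of all wells on the same plate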). Conditions: HUVEC TNFalpha-induced E-selectin immunofluorescence imaging, at 2 µM; inhibition: stronger effect = higher value; nuclei count: measured here: cell number, toxicity.
Test [4] in a line: Primary imaging screen for DUSP6 inhibitors that restore phospho-Erk in transfected HeLa cells, chemical complementation (AID 609;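 active = compounds giving at least 50% inhibition in the cell-based MKP-3 phosphatase rescue imaging test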;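 for inhibition: phospho-Erk level distribution per well compared with pooled transfected vehicle control wells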). The settings on record: HeLa MKP-3 transfected, phospho-Erk imaging KS statistic, at 10 µM, cells stimulated with TPA for 15 min.
The target in test [5] is Dual specificity protein phosphatase 6 (Homo sapiens) (UniProt Q16828). Described as above. The settings on record: HeLa MKP-3 transfected, phospho-Erk imaging KS statistic; at 10 µM; stronger effect = higher value; cells stimulated with TPA for 15 min.
In test [6] the target is Voltage-gated potassium channel subunit beta-2 (Rattus norvegicus) (UniProt P62483). Description: inhibitors of rat Kvbeta2 reductase activity – biochemical, NADPH fluorescence, primary screen (AID 622;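 active = fluorescence slope higher than the sample average by over 3 SD, cut at about -0.22 in these data, passing the limit was not always enough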;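 note: slope of raw intensity against log time taken from 70 to 1610 s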). The settings on record: recombinant KvBeta, 4-cyanobenzaldehyde reduction, at 10 µM, stronger effect = higher value.
Test [7] shares this target. Put plainly: enhancers of rat Kvbeta2 NADPH turnover – biochemical, NADPH fluorescence, primary screen (AID 623;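 active = NADPH fluorescence slope more negative than the mean of all samples by about 3 SD, 99.7% confidence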;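 note: fluorescence intensity change per second fitted from 20 to 320 s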). The settings on record: Recombinant KvBeta, NADPH fluorescence decrease slope, 10 min; at 10 µM; stronger effect = lower value.
Test [8] deals with Muscarinic acetylcholine receptor M4 (Homo sapiens) (UniProt P08173). Description: M4-linked GIRK flux change, two-sided – cell-based, HEK293 M4/GIRK, thallium flux, BTC-AM, M4 allosteric agonist project, primary screen (AID 625;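 active = fluorescence slope after compound addition differing from the mean of all tested samples at 99.7% confidence, mostly higher but some lower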;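 note: thallium influx through GIRK channels coupled to M4 in HEK293 cells with BTC-AM dye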). The settings on record: at 10 µM, actives lie on both sides.
The nature of test [9]: inhibitors of larval lipid processing in zebrafish, primary screen, whole organism, PED6 fluorescence, gall bladder and intestine (AID 686;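 active = a full or partial loss of lipid-probe fluorescence in the fish gall bladder, intestine or both, judged by eye; inactive = no fluorescence loss, or compound toxic to the fish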;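 note: larvae 5 to 7 days old with five fish per well; signal comes from phospholipase A2 cleavage of quenched PED6 carried via bile; overnight exposure to compound and PED6 before scoring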). The settings on record: Zebrafish larvae PED6 lipid processing, fluorescence scoring; screened at 20 µM (by protocol).
A short description of test [10]: loss of swimming-algae plug formation – whole organism, Chlamydomonas reinhardtii, WT vs cilia-less mutant, absorbance, 96-well, primary screen (AID 463189).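 Note: 0% = wild type cc124 cells in DMSO and 100% = ciliumless bld1 mutant cells.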 Conditions: Chlamydomonas reinhardtii gravitaxis, OD600 absorbance, 2 days; at 10 µM; stronger effect = higher value.
Test [11] can be described thus: blockers of RIG-like receptor reporter activation – cell-based, Sendai virus stimulus, luciferase, 10K MLSCN set, TLR/RLR signaling modifier project, primary screen (AID 602276;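 active = inhibition at or above 50% at 10 µM; inactive = inhibition below 50%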;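 note: firefly luciferase from ISG56 promoter only with Renilla not read in this screen; 0% = Sendai virus plus DMSO and 100% = medium plus DMSO without virus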). Conditions: HEK293 RL24 IRF3 luciferase reporter, at 10 µM, stronger effect = higher value. Background: A reporter such as luciferase makes a cellular process visible.
Test [12] can be described thus: TLR3 IRF3 reporter activation blockers – cell-based, poly I:C stimulus, luciferase, 10K MLSCN set, primary screen (AID 602277;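 active = inhibition of the reporter signal at or above 50%; inactive = inhibition below 50%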). Conditions: HEK293-TLR3 RL24 IRF3 luciferase reporter, at 10 µM, stronger effect = higher value.
Where [13] appears, read: measured here: cell density z-score.
Setting [14] is: measured here: nuclear c-Myc green intensity z-score.
Where [15] appears, read: measured here: nuclear pErk red intensity z-score, stronger effect = higher value.

Each structure is given as a SMILES string. Several values for one entry are separate records, joined by “and”; a condition that tells them apart may be missing. Equal entries are not always repeated. Activity calls are given as the source filed them.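 Rule for the calls, unless noted: active = inhibition at or above 50% relative to wild type and mutant plate controls; inactive = inhibition below 50%.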

Chain of Voltage-gated potassium channel subunit beta-2 (Rattus norvegicus) (P62483 whole entry, looked up): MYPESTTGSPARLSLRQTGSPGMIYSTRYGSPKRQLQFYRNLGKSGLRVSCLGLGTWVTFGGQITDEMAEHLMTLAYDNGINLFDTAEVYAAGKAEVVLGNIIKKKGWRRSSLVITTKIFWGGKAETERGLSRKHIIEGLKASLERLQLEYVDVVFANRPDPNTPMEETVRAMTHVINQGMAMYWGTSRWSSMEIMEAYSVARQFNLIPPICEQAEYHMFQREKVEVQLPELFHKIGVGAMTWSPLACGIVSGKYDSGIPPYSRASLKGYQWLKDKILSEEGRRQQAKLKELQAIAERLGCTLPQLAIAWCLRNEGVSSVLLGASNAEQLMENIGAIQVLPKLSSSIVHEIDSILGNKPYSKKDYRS
Chain of Dual specificity protein phosphatase 6 (Homo sapiens) (Q16828 whole entry, looked up): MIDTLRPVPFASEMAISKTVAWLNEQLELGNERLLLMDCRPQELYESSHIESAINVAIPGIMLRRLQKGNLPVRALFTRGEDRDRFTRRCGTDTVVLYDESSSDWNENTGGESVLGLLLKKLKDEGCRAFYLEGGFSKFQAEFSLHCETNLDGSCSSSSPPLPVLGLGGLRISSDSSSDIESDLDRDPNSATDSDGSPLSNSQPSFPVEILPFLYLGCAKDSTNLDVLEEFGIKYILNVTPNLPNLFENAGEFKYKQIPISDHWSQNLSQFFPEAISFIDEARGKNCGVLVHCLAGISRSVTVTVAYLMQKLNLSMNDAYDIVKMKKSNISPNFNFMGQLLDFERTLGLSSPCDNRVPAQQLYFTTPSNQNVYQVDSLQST
Chain of Muscarinic acetylcholine receptor M4 (Homo sapiens) (P08173 whole entry, looked up): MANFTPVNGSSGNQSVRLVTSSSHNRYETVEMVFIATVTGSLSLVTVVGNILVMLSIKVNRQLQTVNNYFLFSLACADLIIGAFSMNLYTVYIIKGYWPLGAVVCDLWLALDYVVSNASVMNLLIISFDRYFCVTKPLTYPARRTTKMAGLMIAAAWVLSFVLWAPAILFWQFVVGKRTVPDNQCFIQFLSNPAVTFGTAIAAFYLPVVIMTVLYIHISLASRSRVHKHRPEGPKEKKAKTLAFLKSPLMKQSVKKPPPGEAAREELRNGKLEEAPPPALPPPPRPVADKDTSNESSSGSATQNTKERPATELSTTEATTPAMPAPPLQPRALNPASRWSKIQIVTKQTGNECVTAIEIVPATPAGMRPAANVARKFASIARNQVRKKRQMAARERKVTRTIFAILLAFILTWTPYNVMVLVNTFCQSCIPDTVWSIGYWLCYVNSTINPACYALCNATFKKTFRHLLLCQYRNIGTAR

Usually inhibition stands for the drop in the measured response relative to a control, in per cent. For the compound `CC(=O)c1c(OCC(=O)O)ccc2c(C)cc(=O)oc12`, the cell count in test [1] turned out to be 717. Moreover, the inhibition was 0.3% (inactive) in test [1]; -27.6% (inactive) in test [3]; 5.95% (inactive) in [5]; 19.8% (inactive) in test [10]; 16.9% (inactive) in test [11]; 17.3% (inactive) in [12]. Further, the inhibition of aggregation in test [2] was 10.5% (inactive). The figures for the nuclei count in test [2] and in test [3] were 97.8% and 126%, respectively. In addition, the figures for the z-score in test [4] (setting [13]), in test [4] (setting [14]) and in test [4] (setting [15]) were -0.71, 0.597 and -0.576, respectively. The fluorescence slope is -0.455 (inactive) in [6] and 0.00563 (inactive) in [8]. Also, the NADPH fluorescence slope in test [7] was -6.6e-05 (inactive). Moreover, in test [9], the outcome was inactive.

For the compound `COc1ccccc1N=Cc1nc(-c2ccccc2)oc1OC(C)=O`, in test [1], the cell count was 451. The inhibition in test [1] is -8.2% (inactive); in test [3] it was -86.5% (inactive); in [5] it was 13.2% (inactive); in [10], 23% (inactive); in test [11], 18.8% (inactive); in [12] it was 40.5% (inactive). The inhibition of aggregation in test [2] is -25.8% (inactive). Also, the nuclei count is 84.2% in test [2] and 132% in [3]. Besides, the z-score in [4] (setting [13]) is 0.537; in test [4] (setting [14]), -1.18; in test [4] (setting [15]), 0.127. Further, the fluorescence slope in test [6] was -0.347 (inactive); in [8], 0.00675 (inactive). Also, the NADPH fluorescence slope in test [7] is -5.8e-05 (inactive). In test [9], the outcome was inactive.

In the case of `CC(CCc1ccccc1)NCC(O)c1ccc(O)c(C(N)=O)c1` (stereo not drawn), the cell count in test [1] was 612. The inhibition in test [1] was -8.1% (inactive); in test [3], -7.9% (inactive); in [5], 13.3% (inactive); in test [10], 10.1% (inactive) and -0.75% (inactive); in test [11], -17.5% (inactive); in [12], 5.32% (inactive). Also, the inhibition of aggregation in test [2] was -15.6% (inactive). Moreover, the nuclei count in test [2] was 103%; in test [3], 107%. In addition, the z-score in test [4] (setting [13]) was 0.375; in test [4] (setting [14]), -0.198; in test [4] (setting [15]), -0.807. The figures for the fluorescence slope in test [6] and in [8] were -0.442 (inactive) and 0.00425 (inactive), respectively. Also, the NADPH fluorescence slope in [7] was 2.9e-05 (inactive). Besides, the compound was called inactive in test [9].

Turning to `CCC(NC(=O)Nc1cc(OC)c(OC)c(OC)c1)(C(F)(F)F)C(F)(F)F`, the cell count in test [1] amounted to 545. Also, the inhibition was 3.4% (inactive) in test [1]; -82.9% (inactive) in [3]; 1.9e-07% (inactive) in test [5]; 8.7% (inactive) in [10]; 20% (inactive) in test [11]; 24.9% (inactive) in test [12]. For the same compound, the inhibition of aggregation in [2] is 15.8% (inactive). In addition, the nuclei count stood at 97.5% in test [2] and 141% in test [3]. For the same compound, the z-score was -0.0203 in test [4] (setting [13]), 1.89 in [4] (setting [14]) and 0.038 in test [4] (setting [15]). Besides, the fluorescence slope in test [6] is -0.48 (inactive); in test [8], 0.00495 (inactive). In addition, the NADPH fluorescence slope in test [7] was -4e-05 (inactive). For the same compound, the compound was classed as inactive in [9].

For the compound `CCc1nc2sc3c(c2c(=O)o1)CCCC3`, the cell count in test [1] is 736. Further, the inhibition in test [1] was -8.2% (inactive); in [3], -32.9% (inactive); in test [5] it was -2.07% (inactive); in test [10], 8.78% (inactive); in test [11], 23% (inactive); in [12], 35.5% (inactive). Moreover, the inhibition of aggregation in test [2] is -11.4% (inactive). Besides, the figures for the nuclei count in [2] and in [3] were 104% and 130%, respectively. The z-score was -0.371 in [4] (setting [13]), -1.28 in test [4] (setting [14]) and 1.35 in test [4] (setting [15]). Besides, the values for the fluorescence slope in test [6] and in test [8] were -0.413 (inactive) and 0.00552 (inactive), respectively. In test [7], the NADPH fluorescence slope was -5.4e-05 (inactive). Also, the outcome in test [9] was inactive.

With `CCOc1c(C)cc2[nH]c(CCC(=O)O)nc2c1C`, the cell count in test [1] is 445. The inhibition is 0.7% (inactive) in test [1]; -40.3% (inactive) in [3]; 7.42% (inactive) in test [5]; 21.6% (inactive) in test [10]; 8.15% (inactive) in test [11]; 8.77% (inactive) in test [12]. The inhibition of aggregation in test [2] is 8.3% (inactive). In addition, the nuclei count in test [2] came to 97.7%; in test [3] it was 116%. Also, the z-score in test [4] (setting [13]) is 1.23; in [4] (setting [14]) it was -1.62; in test [4] (setting [15]) it was -1.73. In addition, the fluorescence slope is -0.491 (inactive) in test [6] and 0.00428 (inactive) in test [8]. For the same compound, the NADPH fluorescence slope in [7] was -3.6e-05 (inactive). Besides, the result in test [9] was inactive.

Regarding `CC(=O)C1=C(O)C(=O)N(c2ccc(C(=O)O)cc2)C1c1ccccc1` (stereo not drawn), the cell count in [1] is 669. The inhibition in test [1] was 4.5% (inactive); in test [3], -53.3% (inactive); in test [5] it was 2.46% (inactive); in test [10], -2.45% (inactive); in test [11], 16.8% (inactive); in test [12], 17.1% (inactive). In addition, the inhibition of aggregation in [2] was 10.3% (inactive). Besides, the nuclei count in test [2] is 101%; in test [3] it was 112%. Further, the figures for the z-score in [4] (setting [13]), in [4] (setting [14]) and in test [4] (setting [15]) were 1.33, -0.568 and -0.179, respectively. For the same compound, the fluorescence slope is -0.428 (inactive) in [6] and 0.00575 (inactive) in test [8]. For the same compound, the NADPH fluorescence slope in test [7] was -5.9e-06 (inactive). Also, the result in [9] was inactive.

For `Cn1c(=O)n(Cc2ccccc2)c(=O)c2c1nc(NCC1CCCO1)n2Cc1ccccc1` (stereo not drawn), in test [1], the cell count came out at 665. For the same compound, the inhibition in test [1] is -8% (inactive); in test [3], -41.8% (inactive); in [5] it was -5.95% (inactive); in test [10], -18.5% (inactive); in test [11], -5.28% (inactive); in [12], -6.2% (inactive). Further, the inhibition of aggregation in test [2] was -1.5% (inactive). Also, the nuclei count in test [2] was found to be 104%; in [3], 102%. For the same compound, the z-score in test [4] (setting [13]) was -3.11; in [4] (setting [14]) it was 0.807; in [4] (setting [15]), -1.47. Besides, the results for the fluorescence slope in test [6] and in [8] were -0.509 (inactive) and 0.00514 (inactive), respectively. The NADPH fluorescence slope in test [7] is -0.000124 (inactive). The call in test [9] was inactive.

Take `Cc1nnc2n(-c3ccccc3)c(=O)c3c4c(sc3n12)CCCC4`: the cell count in test [1] amounted to 661. Moreover, the inhibition was -4.7% (inactive) in test [1]; -54% (inactive) in [3]; -3.95% (inactive) in test [5]; 24.9% (inactive) in test [10]; -14.4% (inactive) in test [11]; -35.5% (inactive) in [12]. The inhibition of aggregation in [2] was 8% (inactive). Moreover, the nuclei count worked out at 95.5% in [2] and 122% in test [3]. Further, the z-score in [4] (setting [13]) is -1.12; in test [4] (setting [14]), -0.18; in test [4] (setting [15]) it was 0.377. For the same compound, the fluorescence slope in [6] was -0.468 (inactive); in test [8], 0.00446 (inactive). In addition, the NADPH fluorescence slope in [7] was -0.000128 (inactive). The compound was classed as inactive in test [9].
